Assay outcomes (PubChem BioAssay)
In the library only some 6.2% were active in any assay of this set; here they are far more common.
AI-2 QS modul = modulates the Vibrio harveyi AI-2 quorum sensing system; Vibrio harveyi JMH597 AI-2 luminescence/OD600 ratio, 9 h; stronger effect = lower value; strain lacks LuxN and CqsS sensors; 0 = neutral-control median; activity change, % at 7.5 µM; hit rate 0.4% among 300,000; in the data active = activity change below about -75%, passing the limit was not always enough; inconclusive = no clear call, values can overlap the other calls;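 note: luminescence divided by OD600 gain over 9 h not by final OD600 alone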
H9c2 protect = myocardial damage modulation in H9c2 cells; H9c2 cardiomyocytes, H2O2 injury protection, ATPLite, 2 h; protection from H2O2 cell death, % at 20 µM; hit rate 0.63% among 360,000; AID 588492;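 active = compounds giving at least 50% protection of heart cells from peroxide-induced death in the single-dose screen, raw or plate-pattern-corrected value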
NTR1 ag = agonists of human neurotensin receptor NTR1; activation, % at 20 µM; AID 493036; hit rate 0.17% among 330,000; NTR1-U2OS beta-arrestin-GFP spot imaging, agonist mode; P30989;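 active = activation at or above 40% of the spot to cytoplasm intensity ratio, with at least 20 cells analyzed; inconclusive = wells under 20 cells, flagged as cytotoxic or low count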
Target sequence (P30989 whole entry, looked up): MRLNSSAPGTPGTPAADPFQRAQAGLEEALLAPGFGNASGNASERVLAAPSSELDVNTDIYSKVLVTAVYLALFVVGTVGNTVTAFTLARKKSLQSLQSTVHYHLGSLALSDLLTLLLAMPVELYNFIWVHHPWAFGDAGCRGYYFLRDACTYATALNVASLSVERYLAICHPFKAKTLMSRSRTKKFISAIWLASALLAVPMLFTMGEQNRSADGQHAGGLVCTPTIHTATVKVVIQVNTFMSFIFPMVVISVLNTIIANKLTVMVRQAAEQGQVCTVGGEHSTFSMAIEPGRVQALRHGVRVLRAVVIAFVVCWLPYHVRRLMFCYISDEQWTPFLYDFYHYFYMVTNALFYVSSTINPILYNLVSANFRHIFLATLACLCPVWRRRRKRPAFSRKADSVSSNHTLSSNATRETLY
Mot1-301 SUMO = blocks SUMOylation pathway, rescuing yeast Mot1-301 growth | S. cerevisiae Mot1-301 growth rescue, ATP luminescence, 38.5C; percent above DMSO median, 100 means doubled | growth rescue, % at 18.8 µM | hit rate 1% among 320,000;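 active = every valid replicate shows activation above 250% relative to neutral control wells; inactive = the rest, any valid replicate at or below 250%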
GRIN3A LBD mod = modulators (binders) of human NR3A ligand-binding domain | hit rate 2.5% among 340,000 | Tm shift relative to glycine control, % at 25 µM | NR3A LBD differential scanning fluorimetry, Tm shift; 0% = protein alone, 100% = glycine-bound protein;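 active = melting temperature shift of at least 10% of the positive control shift, at one fixed dose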
AHR activator = activates the human aryl hydrocarbon receptor. P35869. AHR-responsive luciferase reporter cells, luminescence. activation, % at 5 µM. hit rate 2.5% among 320,000; in the data active = activation above about 47%
Each line names hits and unclear results; the compound was inactive in the other large screens.

CCn1c2ccc(F)cc2c2nnc(SCCN3CCCCC3)nc21	none (no result: AHR activator)
CSCCC(NS(=O)(=O)c1ccccc1F)C(=O)OCc1ccccc1Cl (stereo not drawn)	GRIN3A LBD mod 20
NC(=O)c1cccc(-c2ccnc3c2CC(C(=O)NCc2ccccc2)O3)c1 (stereo not drawn)	none (no result: AI-2 QS modul, NTR1 ag, Mot1-301 SUMO, GRIN3A LBD mod, AHR activator)
C[C@H](CO)N1C[C@H](C)[C@@H](CN(C)C(=O)Nc2ccccc2)Oc2c(NC(=O)C3CCCCC3)cccc2C1=O	none (no result: AI-2 QS modul)
CCOC(=O)c1ccc2c(c1)n(CC)c(/C=C/N(C)c1ccccc1)[n+]2CC	none
Cc1cc(C)c(NC(=O)CNC(=O)COC(=O)C2=COCCO2)c(C)c1	none
O=C(CC1SC(=Nc2ccccc2)N(CCc2ccccn2)C1=O)Nc1ccc(F)cc1 (stereo not drawn)	none
CCSc1nnc(NC(=O)c2ccccn2)s1	AI-2 QS modul -121
O=S(=O)(c1cccs1)N1CCN(c2ncccn2)CC1	Mot1-301 SUMO active
O=C(CNS(=O)(=O)c1ccc(Br)s1)N1CCC(N2CCCCC2)CC1	GRIN3A LBD mod 13
CC(C)(C)c1cc(C(=O)N/N=C/c2ccc(-c3ccccc3[N+](=O)[O-])o2)n[nH]1	AHR activator 50.2
CCOC(=O)N1CCN(CC(O)COc2ccc(C)c(C)c2)CC1 (stereo not drawn)	none
Cc1nnc(SCC(=O)N2CCC(Cc3ccccc3)CC2)n(N)c1=O	GRIN3A LBD mod 11.3
O=C(COc1ccc(S(=O)(=O)N2CCOCC2)cc1)NCCc1ccc(Cl)cc1	none (no result: AI-2 QS modul, NTR1 ag, Mot1-301 SUMO, GRIN3A LBD mod, AHR activator)
CN(C)N=Nc1ccc(-c2cn(Cc3ccccc3)cn2)cc1	AI-2 QS modul inconclusive
Cc1cccc(NC(=O)/C(C#N)=C/c2cccc([N+](=O)[O-])c2)n1	Mot1-301 SUMO 483
O=C(N/N=C/c1cccc(O)c1)c1cc(-c2ccccc2)nc2ccccc12	GRIN3A LBD mod 15
COc1ccccc1NS(=O)(=O)c1ccc2ccccc2c1	none
CCc1ccc2[nH]c3nc(C)cc(C)c3c(=O)c2c1	AHR activator 47.5 (no result: Mot1-301 SUMO)
COC(=O)NNC(=O)COc1cc(C)ccc1C	none
Oc1cccc2cnccc12	none
Cc1ccc(NC(=S)NNC(=S)Nc2cccc(C(F)(F)F)c2)cc1	GRIN3A LBD mod 33.9
COc1ccc(C(C(=O)NC2CCCC2)N(C(=O)c2snc(C(N)=O)c2N)c2cccc(O)c2)cc1 (stereo not drawn)	H9c2 protect 52
Cc1cc2ccccn2c1C(=O)c1ccc([N+](=O)[O-])cc1[N+](=O)[O-]	Mot1-301 SUMO 317
COc1cccc(C(O)c2nc(-c3ccc(F)c(Cl)c3)cs2)c1 (stereo not drawn)	none (no result: AI-2 QS modul, NTR1 ag, Mot1-301 SUMO, GRIN3A LBD mod, AHR activator)
CCC(=O)c1ccc(OCC(=O)Nc2ccccc2N2CCCCC2)cc1	none
C/C(=N/NS(=O)(=O)c1ccc(Cl)cc1)c1cccc(NC(=O)c2ccc(Cl)cc2Cl)c1	GRIN3A LBD mod 18
O=S(=O)(Nc1cc2nc3ccccc3nc2n1Cc1ccccc1)c1ccc(Cl)cc1	GRIN3A LBD mod 11.9 (no result: NTR1 ag)
CC1CCN(C(=O)CSc2nc3ccccc3c(=O)[nH]2)CC1	none
CC(=O)Nc1ccc2nc(NC(=O)COc3cccc(C)c3)sc2c1	GRIN3A LBD mod 11
NC(=S)N/N=C/c1ccc(C(F)(F)F)cc1	GRIN3A LBD mod 19.1
Cc1ccc(NC(=O)CCc2ccccc2)cc1C	none (no result: AI-2 QS modul, NTR1 ag, Mot1-301 SUMO, GRIN3A LBD mod, AHR activator)
CCOC(=O)c1sc(Nc2nc3cc4c(cc3s2)OCO4)cc1C	GRIN3A LBD mod 29
Cc1ccc(NNC(=S)Nc2ccc(C(C)C)cc2)c(C)c1	AHR activator 65.5
Cn1c(=O)c2c(SCC(=O)N3CCCC3)nc(CC(C)(C)C)nc2n(C)c1=O	none
O=CNc1ccc2c(c1)Cc1cccc(NC=O)c1-2	none (no result: AI-2 QS modul, NTR1 ag, Mot1-301 SUMO, AHR activator)
Cc1cc(O)c2c(c1)C(=O)c1cc(O)cc(O)c1C2=O	GRIN3A LBD mod 10.4
Oc1ccccc1/C=N/Nc1nccnc1Cl	none
C=CCn1c(O)c(C=Nc2ccccc2)sc1=S	none
C=CCSc1nnc(NC(=O)CCNC(=O)c2ccccc2Cl)s1	none (no result: AI-2 QS modul, NTR1 ag, Mot1-301 SUMO, GRIN3A LBD mod, AHR activator)
O=C(Cc1nnc(NC(=O)Nc2ccccc2)s1)Nc1ccccc1	GRIN3A LBD mod 12.4
Cc1ccc([C@@H]2CC=C(C(=O)O)[C@H](c3cccc(Cl)c3)N2S(=O)(=O)c2ccccc2C)cc1	Mot1-301 SUMO 294.9 (no result: AI-2 QS modul)
CC(=O)NC(CC(C)C)C(=O)NC(Cc1ccccc1)C(=O)CCl (stereo not drawn)	GRIN3A LBD mod 17 (no result: AI-2 QS modul, NTR1 ag, Mot1-301 SUMO, AHR activator)
NNC(=O)c1ccc(COc2ccc3ccccc3c2)o1	AHR activator 80
O=C(COc1ccc2c(c1)OCO2)NCc1cccs1	AHR activator 49 (no result: AI-2 QS modul)
CC(=O)/C(=N\Nc1cccc(Cl)c1)Sc1cccc2cccnc12	none
O=C(Nc1ccc(F)cc1)c1ccc(CSc2ccc(Cl)cc2)o1	none
Nc1c(Cl)ncnc1N/N=C/c1cccc(O)c1	GRIN3A LBD mod 24
COC(=O)Cc1ccc(NC(=S)NCc2ccccc2Cl)cc1	none
CN(C(=O)c1ccccc1Cl)C1CCCCC1	none
CCc1ccc(C(=O)NNc2ccc(F)cc2)cc1	Mot1-301 SUMO 319
COc1ccccc1CNC(=O)[C@H](NC(=O)C1CCN(C(=O)[C@@H](N)CCSC)CC1)C(C)C	none
COc1ccc(/C=N/NC(=O)c2cc3c(OC)ccc(OC)c3[nH]2)cc1O	H9c2 protect 66
Cc1[nH]c2ccccc2c1/C=N/NC(=O)c1cccc(S(=O)(=O)Nc2cccc(C(F)(F)F)c2)c1	GRIN3A LBD mod 28
CCCCC(CC)Cn1c(O)c(/C=C2\C=NN=C2c2ccccc2)sc1=S (stereo not drawn)	GRIN3A LBD mod 21
COc1cc(N)c2ncsc2c1	none (no result: AI-2 QS modul, NTR1 ag, Mot1-301 SUMO, AHR activator)
CCOC(=O)c1c(NC(=O)c2ccc(Cl)cc2)csc1C	GRIN3A LBD mod 17.8 (no result: Mot1-301 SUMO)
COc1ccc(Nc2nc(-c3cc4cccc(OC)c4oc3=O)cs2)cc1	GRIN3A LBD mod 16
CC(Sc1nnc(COc2ccc(Cl)cc2)n1Cc1ccco1)C(=O)N1CCNC1=O (stereo not drawn)	none (no result: AI-2 QS modul, Mot1-301 SUMO)
CCOC(=O)C1CCN(C(=O)c2cc3c(-c4ccc(OC)c(OC)c4)nn(C)c3s2)CC1	none
CCc1ccc(Nc2n[n+](-c3ccccc3)c(-c3ccc(OCc4ccccc4)cc3)s2)cc1	none
O=C(Nc1nc2c(F)cc(F)cc2s1)c1ccccn1	none
CC(=O)Nc1ccc(Nc2nc(-c3sc(NC(C)=O)nc3C)cs2)cc1	H9c2 protect 57.2
COc1ccc(-c2coc3c(C(=O)Nc4cccc(C(C)=O)c4)cccc23)c(C)c1	none (no result: AI-2 QS modul, NTR1 ag, Mot1-301 SUMO, GRIN3A LBD mod, AHR activator)
C/C(=C\C(=O)c1ccc(F)cc1)NCc1ccc2c(c1)OCO2	GRIN3A LBD mod 14
